Screens as filed in PubChem.
Most compounds without a hit are left out; they make up all but 2.9% or so of the library.
D3 antag: blocks the human D3 dopamine receptor. 2.5% of 360,000 active. P35462. AID 652054. max response, negative = inhibition, %. D3R cells, DiscoveRx beta-arrestin luminescence, antagonist mode; hits give low values; in the data active = max response below about -50%; also: % is scaled to controls: 0 for no effect and ±100 for the full control effect
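Cells plated overnight at 1500 cells/well, then exposed to library compounds with dopamine controls for 90 minutes at 37 degrees C. DiscoveRx reagent added for 30–60 minutes at room temperature; luminescence read, quantitative HTS format.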
TRPML1 inh: inhibitors of human TRPML1 channel | 0.02% of 390,000 active | activity change, negative = inhibition, % (concentration not given with the values) | Q9GZU1 | TRPML1-inducible cells, Ca2+ dye fluorescence, FDSS; hits give low values; inhibition of EC80 agonist-evoked calcium signal; in the data active = activity change below about -50%;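 also: stimulus is agonist 54-4 at its EC80 concentration; % is scaled to controls: 0 for no effect and ±100 for the full control effect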
Target sequence (Q9GZU1 whole entry, looked up): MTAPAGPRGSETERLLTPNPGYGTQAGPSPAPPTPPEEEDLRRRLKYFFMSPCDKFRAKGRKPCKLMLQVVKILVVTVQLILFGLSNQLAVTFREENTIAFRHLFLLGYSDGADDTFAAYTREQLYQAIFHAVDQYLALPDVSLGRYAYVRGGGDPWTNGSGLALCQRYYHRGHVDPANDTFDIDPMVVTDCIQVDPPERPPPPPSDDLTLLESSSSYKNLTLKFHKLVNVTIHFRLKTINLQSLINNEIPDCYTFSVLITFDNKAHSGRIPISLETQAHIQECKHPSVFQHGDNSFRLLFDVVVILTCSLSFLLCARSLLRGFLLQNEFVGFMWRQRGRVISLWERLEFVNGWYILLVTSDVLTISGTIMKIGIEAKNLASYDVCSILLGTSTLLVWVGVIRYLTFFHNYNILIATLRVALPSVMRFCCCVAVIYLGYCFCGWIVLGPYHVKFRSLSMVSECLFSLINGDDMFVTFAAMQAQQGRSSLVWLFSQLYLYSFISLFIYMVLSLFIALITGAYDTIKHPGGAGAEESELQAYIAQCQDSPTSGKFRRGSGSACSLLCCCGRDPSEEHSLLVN
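Tet-induced TRPML1-DL cells loaded with Ca8 no-wash calcium dye were read kinetically on FDSS. Compound addition was followed by EC80 agonist 54-4 (4 uM final); inhibition was read over 110 s.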
TRPML1 ag: agonists of human TRPML1 channel; TRPML1-expressing cells, Ca2+ dye fluorescence, FDSS; AID 624414; activation, % (concentration not given with the values); 0.12% of 410,000 active; Q9GZU1; in the data active = activation above about 50%; also: 0% is about no effect
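Agonist activity was taken from a 110 s kinetic Ca2+ dye read on the FDSS after pinning compounds onto TRPML1-DL cells. The cells were seeded at 1,500/well with Tet inducer, incubated about 16 h, then dye-loaded at room temperature.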
D3 ag: agonists of human D3 dopamine receptor; 0.58% of 410,000 active; max activation, %; P35462; AID 652048; D3R DiscoveRx beta-arrestin cells, luminescence, 90 min; in the data active = max activation above about 30%; also: 0% is about no effect
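Cells at 1500/well, incubated overnight, then treated with pinned compounds (dopamine as control) for 90 min at 37 degrees C. DiscoveRx reagent added for 30 - 60 minutes at room temperature; luminescence read.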
Numbers without * were called inactive; ? = inconclusive; nt = not tested or not shown; ! = not active in a repeat.

SMILES | D3 antag | TRPML1 inh | TRPML1 ag | D3 ag
CCc1ccc(Nc2nc(-c3cc4cccc(OC)c4oc3=O)c(CC)s2)cc1 | nt | 17 | 1 | 50*
CN1CCc2ccccc2Cc2[nH]c3ccccc3c2CC1 | -110* | 15 | -1 | -54
CCCOc1ccc(CSc2nc3ccccc3[nH]2)cc1 | -65* | 3 | 2 | 11
Fc1ccccc1N1CCN(C2CCN(Cc3c[nH]c4ccccc34)CC2)CC1 | -60* | 27 | 1 | -29
COc1ccc(Cn2c(SCc3ccc(C(=O)NC(C)c4ccccc4)cc3)nc3cccnc32)cc1 (configuration not stated) | nt | 20 | 0 | -1
O=C(Cn1nc(-c2ccccc2)c2cnc3ccccc3c21)Nc1ccccc1 | nt | ? | -1 | 1
CCOc1ccccc1NC(=O)c1nc(SCc2ccccc2F)ncc1Cl | nt | nt | 0 | nt
COc1cc(Cl)c(CN2CCCC(CO)(Cc3cccc(Cl)c3)C2)cc1OC (configuration not stated) | 32 | -4 | 2 | 2
C=CCc1ccc(OCC(O)CN2CCN(c3ccccc3)CC2)c(OC)c1 (configuration not stated) | ? | 7 | 2 | 38*
COC(=O)[C@H]1[C@H]2C[C@@H]3c4[nH]c5cc(OC)ccc5c4CCN3C[C@H]2C[C@H](OC)[C@@H]1OC | nt | nt | nt | -5
CCCCNC(=O)COC(=O)c1c2c(nc3ccccc13)/C(=C\c1cccs1)CC2 | 72 | -6 | 1 | 34*
CC(C)n1nc(C(=O)OCC(=O)c2c[nH]c3ccccc23)c2ccccc2c1=O | 46 | 11 | 4 | 59*
S=C1NCCc2ccccc2C1c1ccccc1Cl (configuration not stated) | -64* | 3 | 0 | -3
COc1ccc(C(=O)c2sc3nc(C)cc(-c4cccs4)c3c2N)cc1OC | 11 | -21 | 52* | 52*
CC(=O)Oc1ccc(C(=O)Nc2cccc(NC(=O)c3ccco3)c2)cc1 | -76* | -2 | 0 | 16
Nc1c(C(O)(C(F)(F)F)C(F)(F)F)cc(C(O)(C(F)(F)F)C(F)(F)F)c2ccccc12 | -83* | 16 | -1 | 0
Cc1ccc(S(=O)(=O)N2CC3(C)CN(S(=O)(=O)c4ccc(C)cc4)CC(C)(C2)C3)cc1 | 19 | -2 | -1 | 31*
COc1ccccc1N(C)C | nt | nt | 0 | nt
CCNC(=O)CC1C(=O)N(c2ccc(C)cc2)C(=O)N1Cc1ccc(C)cc1 (configuration not stated) | nt | 28 | 0 | -12
O=C(COc1ccccc1F)Nc1ccccc1OCc1cc(=O)n2ccccc2n1 | nt | 17 | 1 | 2
O=C1COc2ccc(C(=O)COC(=O)c3ccccc3F)cc2N1 | -51* | 17 | 1 | -1
COc1cc(OC)cc(-c2sc3ccc(OC)cc3c2C#CC2(N)CCCCC2)c1 | 64 | 21 | 0 | 36*
CCOC(=O)/C(=C\C=C1/Sc2ccccc2N1CC)C(C)=O | 14 | -7 | 89* | 11
Cc1ccc(N=Nc2ccc3ccccc3c2O)cc1 | -3 | 13 | -1 | -3
CCc1sc(Nc2ccc(C)cc2Br)nc1-c1cc2cccc(OC)c2oc1=O | nt | 1 | -1 | 4
SMILES | D3 antag | TRPML1 inh | TRPML1 ag | D3 ag
CCCCNc1c(-c2ccc(SC(C)CC)cc2)nc2ccccn12 (configuration not stated) | 52 | 46 | 0 | 30*!
N#Cc1c2ccc(OCC(=O)NCc3ccco3)cc2n2ccccc12 | 12 | -4 | 1 | 12
Cc1ccc(OCCCC(=O)Nc2ccc3c(c2)OCO3)cc1 | -52* | 25 | 1 | 7
O=C(COc1ccccc1C(=O)Nc1ccccc1)Nc1ccc2ccccc2c1 | nt | nt | 0 | nt
CC(=O)Nc1ccc(/C=C/c2nc3ccccc3s2)cc1 | nt | nt | 4 | nt
O=C(Nc1ccc(Cl)cn1)c1cccc(S(=O)(=O)N2CCCC2)c1 | 8 | 0 | -1 | 8
Nc1ncc(-c2ccc(F)cc2)nc1N1CCN(CCO)CC1 | -21 | nt | 0 | -14
COC(=O)c1ccc(Oc2cc(C)nc(SC)n2)cc1 | 4 | -6 | 4 | 0
O=C(NC1CCN(Cc2ccccc2)CC1)c1cccc(S(=O)(=O)Nc2ccc(SC(F)F)cc2)c1 | -101* | 2 | 0 | -26
CC(C)Oc1ccc(CN2CCC2(C)C(=O)Nc2cccc3cccnc23)cc1 (configuration not stated) | -92* | nt | -1 | -22
CCCCn1c(N)c(S(=O)(=O)c2ccc(C)cc2)c2nc3ccccc3nc21 | 11 | 5 | -1 | 32*
COC(=O)[C@]1(C)N[C@H](CN(C)C(=O)Nc2ccc(OC)cc2)[C@@H]2C(=O)N(Cc3ccccc3)C(=O)[C@@H]21 | 19 | 3 | -1 | 34*
COc1cccc(OC2(C)CCN(Cc3cccn3-c3nccs3)C2)c1 (configuration not stated) | -15 | nt | 0 | -11
CCCN1C(=O)C(Cc2nc3ccccc3c(=O)n2CC)c2cc(Br)ccc21 (configuration not stated) | nt | 11 | 3 | -10
Cc1ccc(-n2ncc3c(NC4CCCCC4)ncnc32)cc1 | nt | 66 | 0 | 3
c1cncc(-c2nc(-c3ccco3)cs2)c1 | -63* | -1 | 0 | -4
COc1ccccc1NC(=O)c1ccc(-n2cncn2)nc1 | 6 | 15 | -1 | 31*
O=C(C1CCCN(Cc2ccccc2Br)C1)N1CCCCC1 (configuration not stated) | -85* | 9 | 0 | -6
O=C(NCCCN1CCN(c2ccccc2F)CC1)C1CCN(S(=O)(=O)c2cccs2)CC1 | ? | 14 | 0 | 0
c1ccc(C2OC3c4cccc5cccc(c45)C3N2c2ccccc2)cc1 (configuration not stated) | -59* | 6 | 0 | -5
CC(=O)c1[nH]c(C)c(C(=O)NCc2ccc(Cl)cc2)c1C | nt | -10 | 1 | 6
CCc1ccc(NC(=O)c2nc(SCc3ccccc3F)ncc2Cl)cc1 | nt | nt | 0 | nt
Nc1cc(N)[nH]c(=S)n1 | nt | nt | 0 | nt
C=C1NN(Cc2ccccc2)C(=O)N1c1ccc(OC)cc1 | nt | nt | -1 | nt
CCOc1ccc(C(=O)Nc2ccc3oc(-c4cccc5ccccc45)nc3c2)cc1 | nt | 0 | 0 | 10
SMILES | D3 antag | TRPML1 inh | TRPML1 ag | D3 ag
CN(Cc1ccccc1)C(=O)Nc1c(Cl)cccc1Cl | -51* | nt | -1 | -7
CCOc1ccc(-n2nc(CO)c(C(=O)NCc3ccccn3)n2)cc1 | nt | 28 | 4 | -7
COc1cc(/C=C/c2ccc3cccc(OC)c3n2)c(OC(C)=O)c([N+](=O)[O-])c1 | -53* | -4 | 0 | -9
CC1=CC(=O)C=CC1=Nc1ccc(N(C)C)cc1 | -51* | nt | -1 | -11
CN(C)/[N+]([O-])=N/Oc1ccc([N+](=O)[O-])cn1 | nt | -6 | 2 | nt
Cc1cccc(-c2n[nH]c(=S)n2/N=C/C=C/c2ccco2)c1 | -98* | 4 | 1 | -10
O=C(O)/C=C/C(=O)N1CCN(c2ccccc2F)CC1 | -70* | -21 | 0 | -8
CN(CC(=O)NCCc1ccccc1)S(=O)(=O)c1cccs1 | -17 | -13 | 0 | -11
COC(=O)c1ccc(NS(=O)(=O)c2cc(-c3cc(C)no3)ccc2OC)cc1 | -52* | 8 | -1 | 1
